From PubChem BioAssay (NCI)
This is part of a sample that, as a whole, favours compounds with a hit. Of some 79,000 tested, about 15% had one in any assay. Values without a mark were called inactive. Activity calls are given as the source filed them. No stated cut-off is given here; in the data, active means growth inhibition above about 70%; inactive means the rest.

Test: NCI Yeast Anticancer Drug Screen. Data for the rad52 strain (AID 147);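 further: 0% = growth of vehicle-treated control cultures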
Settings: S. cerevisiae rad52 mutant growth inhibition; at 100.0 µM; hits give high values
In short: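 Here a repair-compromised yeast strain receives each compound; its growth is then quantified and normalised to vehicle-only controls.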

Compound | growth inhibition
S=C(S)NN1CCOCC1 | 50%
COc1cc2c3c(cccc3c1)C(=O)N(CCN(C)C)C2=O | 87% (active)
COC(=O)C1=C(C)NC(C)=C(C(=O)OCCCN2CCC(c3ccccc3)(c3ccccc3)CC2)C1c1cccc([N+](=O)[O-])c1 (stereo not given) | 88% (active)
c1ccc2c(c1)Oc1cccc3cccc-2c13 | 58%
CN(C)CCOc1ccc2c(c1)C/C(=C/c1ncc([N+](=O)[O-])n1C)C2=O | 90% (active)
Cc1ccc(CCC2=CCCc3c2ccc2ccccc32)cc1 | 0%
CNC(=O)OCc1c(COC(=O)NC)c(-c2ccc(Cl)c(Cl)c2)n2c1CCC2 | 97% (active)
Clc1ccccc1C1OC1c1ccccc1Cl (stereo not given) | -32%
O=[N+]([O-])c1cc(CCl)ccc1CCl | 97% (active)
O=C1C=CC(=O)c2c(O)c(Nc3ccc(OC(F)(F)F)cc3)c(Cl)c(O)c21 | 81% (active)
S=c1[nH]nc(Nc2ccc(Cl)cc2)s1 | 96% (active)
Cn1ccnc1Oc1ccc(Cl)cc1 | 97% (active)
BrCc1cccc2ccc3cccc(CBr)c3c12 | 10%
O=C1c2ccccc2-c2nc3ccccc3nc21 | 91% (active)
CCCCCCCCCCCCCCCCCCNC | 95% (active)
Oc1ccc(NCn2c(=S)sc3ccccc32)cc1 | 97% (active)
O=C1C2CC[C@@H]3C(=O)C(Cl)(Cl)[C@@H]3CCC2C1(Cl)Cl (stereo not given in full) | 76% (active)
CC[n+]1ccc2c(C)c3[nH]c4ccc(O)cc4c3c(C)c2c1 | 92% (active)
Cc1ccc(-n2cc(-c3ccc(Cl)cc3)c(C#N)c2N)cc1 | 23%
CC(=O)[O][Bi]([c]1ccccc1)[c]1ccccc1 | 94% (active)

Compound | growth inhibition
CC1=C(SCCO)C(=O)c2ccccc2C1=O | 67%
C/C(=N\O)C1CC2C=C(C#N)C1N(Cc1ccccc1)C2 (stereo not given) | 8%
CC(Br)C(=O)c1ccc2cc(Br)c3ccccc3c2c1 (stereo not given) | 2%
Nc1nc(-c2cccnc2)cc(-c2cc(-c3cccnc3)nc(N)n2)n1 | -8%
CC(C)=CC(=O)O[C@@H]1CC(C)(C)CC2C3=CCC4[C@]56CC[C@](O)(OC5)C(C)(C)C6CC[C@@]4(C)C3(C)CC[C@]21C(=O)O (stereo not given in full) | 92% (active)
CCC(C)COC(=O)c1ccc(N=Cc2ccc(C=Nc3ccc(C(=O)OCC(C)CC)cc3)cc2)cc1 (stereo not given) | 13%
Oc1cccc2c(Cl)ccnc12 | 98% (active)
O=C(O)c1cccc(-c2c3ccc(=O)cc-3oc3cc(O)ccc23)c1 | 85% (active)
CN(CCc1ccccn1)c1ccc2c(c1)Cc1ccccc1-2 | 53%
Cc1cc(S(=O)(=O)/N=C(/NN)NNc2cccc(C(F)(F)F)n2)c(S)cc1Cl | 23%
O=C1C2C(C(=O)N1c1ccc(OCc3ccccc3)cc1)C1c3ccccc3C2C2CCCCN21 (stereo not given) | 79% (active)
Nc1ccccc1CC(O)C(=O)O (stereo not given) | 88% (active)
O=C(O)C1CCCCC1c1c2ccc(=O)c(O)c-2oc2c(O)c(O)ccc12 (stereo not given) | 79% (active)
Cc1ccc2ccc(O)cc2c1 | 80% (active)
O=C1C(=O)c2ccccc2C=C1[N+](=O)[O-] | 91% (active)
COC(=O)c1ccc(NCC2=CC(=O)C=CC2=O)cc1O | 92% (active)
C(CCSC1=NCCN1)CSC1=NCCN1 (tested in a mixture with another compound) | 99% (active)
N#Cc1c(N)[nH]c2ccc(Sc3ccccc3)cc12 | 81% (active)
CCNc1nnc(CSc2nc(-c3ccccc3)c(-c3ccccc3)[nH]2)s1 | 80% (active)
CC[C@@]1(O)C(=O)OCc2c1cc1n(c2=O)Cc2cc3c(N)cccc3nc2-1 | 75% (active)
